# High-throughput results: PubChem, National Center for Advancing Translational Sciences (NCATS)
# Only some compounds are listed: those with a hit (about 6.6% of all), similar ones and a draw of the others.
# HT1080NT lethal: kills 2HG-producing HT-1080-NT fibrosarcoma cells | 360,000 tested, 1.6% active | Potency, µM (doses to about 46.1 µM), for the others: top-dose activity, negative = less viability, most hits filed as cytotoxic | HT-1080-NT fibrosarcoma viability, CellTiter-Glo ATP luminescence, 48 h;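 also: NT is the 2HG producing partner of a matched IDH1 knockdown line; 0% = DMSO-treated cells and -100% = media-only wells without cells; nearly all actives have a fitted effect of over 55% in size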
#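 Luminescent CellTiter-Glo readout after 48 hours of compound exposure at 37 degrees C defined viability of HT-1080-NT cells. Activity was normalized to DMSO wells and cell-free media wells; concentration-response curves were fitted and assigned curve classes.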
# KB-V1 cytotox: kills drug-selected multidrug resistant KB-V1 cells | AID 1347076 | Potency, µM (series often up to 46.1 µM), usual class: cytotoxic | KB-V1 MDR cells viability, CellTiter-Glo, 72 h | 400,000 tested, 3.4% active; also: % is scaled to controls: 0 for no effect and ±100 for the full control effect; nearly all actives have a fitted effect of over 60% in size
#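 Potencies derive from concentration-effect curves fitted to normalized luminescence (CellTiter-Glo) of KB-V1 cells treated for 72 h at 37 degrees C in phenol-red-free DMEM containing 10% FBS.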
# HT1080 IDH1KD tx: kills HT-1080 cells with IDH1 knockdown; HT-1080 IDH1 knockdown viability, ATP luminescence, 48 h; AID 686971; Potency, µM (doses to about 46.1 µM), inactives show at the top dose activity, negative = toxicity, hits mostly cytotoxic; 360,000 tested, 2% active;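 also: 0% = DMSO wells and -100% = cell-free medium wells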
#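 Luminescent ATP read-out (CellTiter-Glo, 10 min at room temperature) after 48 h compound exposure at 37 °C gave viability of IDH1-knockdown HT-1080 cells. Activity was normalised to DMSO and cell-free wells, then fitted as concentration-response curves.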
# KB-3-1 cytotox: KB-3-1 parental cell cytotoxicity; 400,000 tested, 1.4% active; AID 1347075; Potency, µM (doses to about 46.1 µM), actives largely listed as cytotoxic; KB-3-1 viability, CellTiter-Glo ATP luminescence, 72 h; also: % is scaled to controls: 0 for no effect and ±100 for the full control effect; nearly all actives have a fitted effect of over 60% in size
#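 Screening of KB-3-1 cells (DMEM, 10% FBS, phenol-red free) ran from lowest to highest compound concentration; after 72 h at 37 °C viability was read luminescently and curves fitted.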
# TGFb inhibitor: blocks TGF-b signaling; Potency, µM (titrated, usually from 46.1 µM), for the others: at the highest dose activity, negative = inhibition, actives largely listed as inhibitors; 410,000 tested, 1.2% active; AID 588855; HepG2 CAGA-GFP TGF-b/SMAD3 reporter, GFP fluorescence, 18 h; TGF-beta stimulated, 500 pg/mL final; also: % is scaled to controls: 0 for no effect and ±100 for the full control effect; nearly all actives have a fitted effect of over 65% in size
#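 HEPG2 CAGA-GFP, 1000 cells/well; 2 h settle, 37 C; cpd via pin tool; TGF-b 500 pg/mL final; 18 h, 37 C; GFP imaging ex488/em500-530; %Activity normalised to -TGF-b and +DMSO controls; CRC fit, curve class.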
# HepG2 viability: HepG2 cytotoxicity, counter-screen for TGF-b inhibitors | 410,000 tested, 0.76% active | HepG2 CAGA-GFP viability, ATP luminescence, 18 h | AID 588856 | Potency, µM (highest dose often 46.1 µM), without a hit: at the top dose activity change, negative = cytotoxicity, hits mostly cytotoxic
#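 HepG2 CAGA-GFP cells (1000/well, DMEM with 1% FBS) received compound, then TGF-beta at 500 pg/mL final, and were incubated 18 hours at 37 degrees C. Viability was read by CellTiter-Glo luminescence. Media-only wells were set as complete cell-killing and DMSO as no toxicity.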
# The depositor's hits bear a star; i = inactive; ? = inconclusive; . = no result shown; [ ] = another dose, or the depositor's remark. Calls follow the shape of the dose curve; as a rule, active = well fitted curve in the direction sought with a large enough effect; inconclusive = small, poorly fitted or top-dose-only effect, or another doubt; inactive = no such curve, though single readings can be large; an effect the other way counts as inactive or inconclusive. Potency is read from the fitted curve at half-maximal effect.
SMILES,HT1080NT lethal,KB-V1 cytotox,HT1080 IDH1KD tx,KB-3-1 cytotox,TGFb inhibitor,HepG2 viability
CCCC(=O)NC1CC(=O)N(c2ccc3c(c2)OCCO3)C1 (centres undefined),.,.,.,.,-43%,0%
CC(C)(Oc1ccc(Cl)cc1)C(=O)Nc1nc2ccc(S(C)(=O)=O)cc2s1,.,i,.,i,?,-25%
Cc1ccc(NNC(=O)C(=O)N2CCCCC2)cc1,?,i,4.1µM*,i,9%,2%
COc1cccc(C(=O)CC2(O)C(=O)N(Cc3ccccc3)c3ccccc32)c1 (centres undefined),.,.,.,.,-1%,-17%
COc1ccc(S(=O)(=O)N2CCN(CC(=O)N3CCc4ccccc4C3)CC2)cc1OC,0%,i,0%,i,?,-16%
O=C(Nc1ccc(Cc2nc3ccccc3s2)cc1)c1ccncc1,-27%,7.3µM*,-24%,16µM*,?,-9%
Cc1c(Cl)cccc1NC(=O)Nc1nnc(N(C)Cc2ccccc2)s1,.,?,.,i,i,-2%
COc1ccccc1NC(=O)CN1C(=O)C2(SCC(=O)N2c2ccc(C)c(C)c2)c2ccccc21 (centres undefined),.,?,.,18µM*,-29%,-28%
N=c1nc(N)nc2n1NC(c1ccc(F)cc1)=CS2,?,1.3µM*,?,i,-4%,-45%
COc1cccc(NC(=O)COc2ccccc2C(=O)Nc2ccccc2)c1,-8%,.,-10%,.,.,.
CCCN(CCC)C(=O)CSc1nc2ccccc2c(=O)n1CC1COc2ccccc2O1 (centres undefined),-1%,21µM*,-5%,?,-2%,0%
COc1ccc(NC(=O)C(c2ccc(OC)cc2)n2c(=O)c(-c3cc4ccccc4[nH]3)nc3ccccc32)cc1 (centres undefined),?,i,-22%,i,.,.
CCc1ccc(CNC(=O)CN2C(=O)CCn3nc(-c4cn(C)c5ccccc45)cc32)cc1,.,i,.,i,-6%,-2%
Cc1ccc2[nH]c3c(c2c1)CN(C(=O)CN1CCCc2ccccc21)CC3,?,i,23µM*,i,-12%,-22%
COc1ccc(CCCNC(=O)C2Cc3c(-c4ccc5c(c4)OCO5)ccnc3O2)cc1 (centres undefined),9.2µM*,?,5.8µM*,?,-5%,-37%
O=C(Nc1sc2c(c1C(=O)O)CCCCC2)c1ccccc1F,?,i,?,12µM*,1%,-14%
O=C1CC(c2ccc(F)cc2)Cc2nc(N3CCN(c4ccccc4)CC3)ncc21 (centres undefined),9%,i,8%,i,14%,2%
O=C1CCNc2ccc(-c3ccccc3)cc21,-1%,i,0%,i,19%,-5%
O=C(COc1ccccc1[N+](=O)[O-])N/N=C/C=C/c1ccco1,8%,i,10%,i,-19%,-19%
COc1ccc(OC)c(NC(=O)C2CCCN(S(=O)(=O)c3cccc4nsnc34)C2)c1 (centres undefined),-6%,i,?,i,-9%,13µM*
Cc1coc2cc3oc(=O)c(CC(=O)NCc4ccccc4)c(C)c3cc12,.,.,.,.,-33%,-8%
COc1ccc(-c2csc(NC(=S)NC(=O)/C=C/c3ccco3)n2)cc1Br,3.7µM*,4.1µM*,2.6µM*,5.2µM*,-18%,0%
CCC(c1nnnn1CCOC)N(Cc1ccc(C)cc1)Cc1cc2cc(OC)ccc2[nH]c1=O (centres undefined),-2%,23µM*,-3%,?,11%,-2%
CCOc1ccc(CNC(=O)c2c(C)nn(-c3ccc(F)cc3)c2-n2cccc2)cc1,.,13µM*,.,?,-8%,0%
CC(C)CC1NC(=S)N(Cc2ccccc2)C1=O (centres undefined),?,21µM*,?,?,5µM*,-38%
SMILES,HT1080NT lethal,KB-V1 cytotox,HT1080 IDH1KD tx,KB-3-1 cytotox,TGFb inhibitor,HepG2 viability
COc1ccc(C(=O)C2CCN(C(=O)c3ccco3)CC2)cc1,2%,23µM*,-24%,i,-32%,3%
O=C(NCCCN1CCOCC1)c1ccc(Sc2ccc(Br)cc2)c([N+](=O)[O-])c1,-1%,i,10%,i,-11%,-7%
Nc1nc(CSC(=S)N2CCN(c3ccccc3)CC2)nc(Nc2ccccc2)n1,-8%,3.3µM*,-16%,i,?,14%
O=c1c(N2CCN(c3cccc(Cl)c3)CC2)csc2ccc(Cl)cc12,.,.,.,.,?,-67%
Oc1ccccc1-c1nnc2n1CCCCC2,5%,i,3%,i,7%,-3%
COc1cccc(NC(=O)c2cc(-c3cccnc3)nc3c(Cl)cccc23)c1,-24%,2.9µM*,?,i,-5%,-19%
Cc1ccnc(NC(=S)Nc2cccc([S+](=O)([O-])Nc3ccccc3F)c2)c1,.,i,.,i,.,.
Cc1ccccc1NC(=O)N1CCCC(c2nc(-c3ccc(C(C)C)cc3)no2)C1 (centres undefined),-29%,i,-21%,18µM*,-29%,-16%
COc1cccc(Sc2nc(N(C)C)ncc2S(=O)(=O)c2ccc(Cl)cc2)c1,0%,.,5%,.,.,.
Cc1ccc(C)c(N2CCN(C(=S)Nc3ccc4nc(N5CCOCC5)cc(C)c4c3)CC2)c1,-23%,?,-27%,i,-18%,3%
COc1ccc(-c2ccc3[nH]c4c(c3c2)CCN2C(=O)[C@@H]([C@H](C)O)[C@@H](N(C)C(=O)Nc3ccccc3)C[C@@H]42)cc1,23µM*,?,16µM*,?,?,-103%
Cc1cc(NC(=O)Nc2ccc(F)c(Cl)c2)no1,0%[9.24 µM],i,-25%,i,2%,10%
O=C(Nc1ccc(Cl)cc1)c1cc(S(=O)(=O)N2CCOCC2)cs1,?,9.2µM*,-23%,?,1%,0%
CCOC(=O)c1c(C)oc2nc(C)nc(N(C)Cc3ccccc3)c12,.,i,.,i,-24%,-17%
COc1ccc(-c2c(-c3ccsc3)oc3c2C(O)CCC3)cn1 (centres undefined),2%,i,0%,i,.,.
COc1ccc(NC(=O)Cn2nnc(C(=O)NCc3ccc4c(c3)OCO4)c2N)cc1,-21%,i,-29%,i,3%,-10%
Clc1ccccc1Cn1c(/C=C/c2ccco2)nc2ccccc21,?,13µM*,23µM*,?,?,-39%
